The list is not random: actives were taken first. Their share in the collection is about 3.1%.
MLL AF4-AF9 inh: blocks AF4 peptide binding to human AF9 | P42568 | inhibition, % at 10 µM | AlphaScreen, biotin-AF4 peptide binding to FLAG-AF9 | AID 651704 | actives 0.47% (n = 350,000);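 active = every replicate reaching a set inhibition limit, whatever the replicate mean, cut at about 25% in these data; inconclusive = mean inhibition reaches that limit but some replicates miss it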;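 also: 0% = plate neutral control median and 100% = total signal loss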
DENV2 CPE rescue: protects cells from dengue virus 2 cytopathic effect | DENV2-infected cells, cytopathic effect rescue, plate reader | CPE inhibition, % at 9.99 µM | actives 1.7% (n = 350,000); in the data active = CPE inhibition above about 20%, passing the limit was not always enough; inconclusive = no clear call, values can overlap the other calls; tested in BHK-21 cells;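 also: 0% = median of neutral control wells and 100% = median of positive control wells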
RAD52 anneal inh: inhibitors of human RAD52 DNA annealing | AID 651710 | recombinant RAD52 DNA annealing, FRET fluorescence | inhibition, % at 18.7 µM | actives 0.46% (n = 360,000) | P43351;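 active = every replicate showing at least 50% inhibition; inconclusive = mean inhibition at least 50% but not in every replicate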
dFosB act-1: enhances mouse delta FosB homodimer DNA binding; P13346; purified delta FosB, TAMRA-CDK5 oligo fluorescence polarization; percent of positive-control signal above neutral wells; activation, % at 25 µM; actives 0.99% (n = 340,000); AID 493131;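 active = mean activation above about 17%, with every replicate also reaching it, limit read from the data, passing the limit was not always enough; inconclusive = only one of the two conditions met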
INS-1E GSIS act: primary screen for activators of insulin secretion dependent on glucose, INS-1E cells, GLuc reporter luminescence; AID 743287; actives 0.61% (n = 370,000); activation, % at 16.6 µM; INS-1E GLuc reporter insulin secretion, 2-3 h;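 active = lowest replicate activation of at least 40%, so every replicate reaches that level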;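 also: 0% = median of neutral control wells and 100% = median of IBMX positive control wells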
RAD54 inh: inhibitors of human RAD54 branch migration | Q92698 | RAD54 Holliday junction branch migration, FAM/BHQ fluorescence | inhibition, % at 10.4 µM | actives 0.14% (n = 360,000);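 active = mean normalized replicate activity at least 40 and at least half of replicates scoring 40 or more; inconclusive = only one of the two criteria met; inactive = mean below 40 and under half of replicates reaching 40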;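 also: 0% = median of neutral control wells and 100% = median of positive control wells; inhibitors cause a drop in the FAM fluorescence signal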
Target sequence (Q92698 whole entry, looked up): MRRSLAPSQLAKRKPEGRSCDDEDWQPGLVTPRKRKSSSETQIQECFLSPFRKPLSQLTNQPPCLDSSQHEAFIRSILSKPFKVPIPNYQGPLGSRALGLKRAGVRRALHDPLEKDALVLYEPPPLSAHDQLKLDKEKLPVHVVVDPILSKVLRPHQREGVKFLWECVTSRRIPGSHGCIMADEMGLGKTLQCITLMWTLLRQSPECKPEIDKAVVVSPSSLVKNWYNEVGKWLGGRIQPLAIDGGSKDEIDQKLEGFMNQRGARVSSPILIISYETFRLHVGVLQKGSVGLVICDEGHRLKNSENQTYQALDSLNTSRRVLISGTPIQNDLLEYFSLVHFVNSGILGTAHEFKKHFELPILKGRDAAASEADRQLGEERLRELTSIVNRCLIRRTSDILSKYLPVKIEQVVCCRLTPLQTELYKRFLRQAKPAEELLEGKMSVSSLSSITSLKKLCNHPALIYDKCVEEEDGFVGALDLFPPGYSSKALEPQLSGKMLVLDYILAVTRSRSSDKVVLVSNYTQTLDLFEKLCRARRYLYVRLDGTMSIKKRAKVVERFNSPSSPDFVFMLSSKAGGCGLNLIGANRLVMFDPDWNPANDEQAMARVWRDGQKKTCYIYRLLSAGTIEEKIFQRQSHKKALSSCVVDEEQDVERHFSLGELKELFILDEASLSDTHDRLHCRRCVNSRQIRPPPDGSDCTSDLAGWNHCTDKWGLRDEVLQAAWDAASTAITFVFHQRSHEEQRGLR
dFosB act-2: activators of mouse delta FosB homodimer DNA binding; shares compounds with dFosB act-1; purified delta FosB, TAMRA-CDK5 oligo fluorescence polarization; normalised: neutral wells 0, positive control 100; activation, % at 24.9 µM; 2,400 tested, under 10 active;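 active = highest replicate activation at or above 34% and every replicate reaching that threshold; inconclusive = meets only one of the two criteria; inactive = meets neither criterion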;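 also: higher polarization means more probe DNA bound by delta FosB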
Numbers without * were called inactive; ? = inconclusive; . = no result given.

SMILES | MLL AF4-AF9 inh | DENV2 CPE rescue | RAD52 anneal inh | dFosB act-1 | INS-1E GSIS act | RAD54 inh | dFosB act-2
CCOc1ccc(-c2c(C(=O)N/N=C/c3ccc(C)s3)nnn2-c2nonc2N)cc1 | . | . | . | 58* | . | -1 | 3
CC(=O)c1cn(-c2ccc(Cl)cc2)c(=O)n(Cc2ccc(Br)cc2)c1=O | -1 | 1 | -11 | 27* | -3 | . | 1
O=C(N/N=C/c1ccc([N+](=O)[O-])cc1)c1cccnc1 | 0 | -4 | -7 | 1 | -1 | -1 | .
Cc1ccc(S(=O)(=O)N(C)C[C@@H]2Oc3c(NC(=O)CCCCCC(=O)Nc4ccccc4N)cccc3C(=O)N([C@H](C)CO)C[C@@H]2C)cc1 | -2 | 2 | 11 | . | 3 | . | .
COc1ccc(/C=C(\C#N)C(=O)OCC(=O)NCc2ccccc2OC)cc1 | -43 | -6 | -26 | 31* | 4 | . | 4
C[C@@H]1CCCCO[C@@H](CN(C)CC2CCCCC2)[C@@H](C)CN([C@@H](C)CO)C(=O)c2cc(NC(=O)Nc3ccccc3)ccc2O1 | 7 | -10 | 18 | . | -4 | 12 | .
C[C@H](CO)N1C[C@H](C)[C@H](CN(C)C(=O)CCCN(C)C)OCCCC[C@H](C)Oc2ccc(NC(=O)Nc3cccc4ccccc34)cc2C1=O | 13 | 11 | 32 | . | -4 | 10 | .
OCCCCCN=c1cc(-c2ccccc2)oc2ccc(Cl)cc12 | . | . | . | 21* | . | . | 4
CCC(C)NC(=O)Cn1c(=O)n(CCCC(=O)NCc2ccccc2Cl)c(=O)c2ccccc21 (stereo not drawn) | . | . | . | 20* | . | 0 | -1
C[C@@H]1CCCCO[C@H](CN(C)S(=O)(=O)c2ccc(Cl)cc2)[C@H](C)CN([C@@H](C)CO)C(=O)c2cc(NC(=O)CCCN(C)C)ccc2O1 | 14 | -1 | 42 | . | 33 | 3 | .
CCCNC(=O)[C@H]1[C@H](CO)[C@H]2Cn3c(cccc3=O)[C@@H]1N2Cc1ccccc1 | -3 | -4 | 15 | . | 6 | -13 | .
CCC[N+](CC#Cc1ccccc1)(CCC)CC(=O)OC | . | . | . | 6 | 9 | . | .
Cc1sc2nc(CN3CCCC3)nc(N3CCN(S(=O)(=O)c4cccs4)CC3)c2c1C | . | . | . | 42* | . | 9 | ?
COc1cccc(C(=O)Nc2ccc(NC(=O)c3ccco3)c(Cl)c2)c1 | 0 | -5 | -12 | 23* | -4 | . | 3
CCCNC(=O)C[C@@H]1CC[C@H]2[C@@H](COC[C@H](O)CN2CC2CCCCC2)O1 | -3 | -1 | -8 | . | 6 | -4 | .
Cc1ccc(/C=N\NC(=O)Cc2noc3ccccc23)cc1 | -3 | -2 | 2 | 22* | -4 | -12 | ?
COc1ccccc1-c1cn(CC[C@@H]2CC[C@H](NC(=O)c3cnccn3)[C@@H](CO)O2)nn1 | -3 | 0 | -9 | . | 40 | -10 | .
C[C@H](CO)N1C[C@H](C)[C@@H](CN(C)C(=O)c2ccc(N3CCN(C)CC3)cc2)OCc2cn(nn2)CCCC1=O | 0 | 13 | 5 | . | 8 | 2 | .
COc1cccc(NC(=O)CC2Oc3ccccc3NC2=O)c1 (stereo not drawn) | -2 | 0 | 1 | -8 | -6 | 8 | .
O=C(Cn1nc(C(=O)O)c2ccccc2c1=O)Nc1cccc(S(=O)(=O)N2CCCCC2)c1 | 1 | 20 | -14 | 28* | -25 | 3 | 8
O=C1c2cccc3cccc(c23)C(=O)N1CCCN1CCN(c2ccc(F)cc2)CC1 | ? | -3 | 29 | 46* | -54 | . | 0
C[C@@H]1CN([C@@H](C)CO)S(=O)(=O)c2ccc(C3=CCCC3)cc2O[C@@H]1CN(C)C(=O)c1cccnc1 | -2 | 9 | 6 | . | 14 | -2 | .
Cc1ccc(C(=O)NCCNc2nc3cc(C)c(C)cc3cc2C)cc1 | . | . | . | 41* | 5 | -3 | 1
C[C@@H]1CN([C@@H](C)CO)C(=O)c2cc(NS(=O)(=O)c3ccc(F)cc3)ccc2O[C@@H](C)CCCCO[C@@H]1CN(C)C(=O)Nc1ccc(C(F)(F)F)cc1 | -4 | -12 | 10 | . | 7 | . | .
O=C(Cn1ncc2c([nH]c3ccccc32)c1=O)Nc1ccc(F)cc1F | 0 | -1 | 0 | 64* | 20 | 2 | 9
SMILES | MLL AF4-AF9 inh | DENV2 CPE rescue | RAD52 anneal inh | dFosB act-1 | INS-1E GSIS act | RAD54 inh | dFosB act-2
Cc1ccc(C)c(NC(=O)CSc2nc(N)c(NC(=O)c3cccs3)c(=O)[nH]2)c1 | -2 | 5 | -12 | 33* | 1 | 1 | 1
Cc1cc(C)c(NS(=O)(=O)c2ccc(NC(=O)c3cccs3)cc2)c(C)c1 | . | . | . | 26* | -12 | . | -7
CC(C)NC(=O)c1cc2c(=O)n3ccccc3nc2s1 | -2 | -3 | 0 | -2 | -1 | 14 | .
Cc1ccc(C)c(NC(=O)CSc2nnc(-c3ccccc3C)o2)c1 | . | . | . | 13 | . | 5 | .
O=C(Oc1coc(CSc2nnc(NC(=O)C3CC3)s2)cc1=O)c1ccccc1 | . | . | . | 23* | 2 | . | -11
CO[C@@H]1CN(C)C(=O)c2cc(NC(=O)c3ccc4c(c3)OCO4)ccc2OC[C@@H](C)NC[C@@H]1C | -1 | -5 | -1 | . | 17 | -1 | .
COc1ccc(CN(C)C[C@H]2OCCCC[C@@H](C)Oc3ccc(NS(=O)(=O)c4ccc(F)cc4)cc3C(=O)N([C@H](C)CO)C[C@@H]2C)cc1 | 1 | -2 | 21 | . | 1 | 2 | .
O=C(C[C@H]1C[C@@H]2c3cc(NC(=O)Nc4ccc(C(F)(F)F)cc4)ccc3O[C@@H]2[C@H](CO)O1)NCc1cc(F)ccc1F | -1 | -2 | -5 | . | -13 | -1 | .
CC(=O)Nc1cccc(NC(=O)CSc2nc(C3CC3)nc3ccccc23)c1 | -3 | 1 | 11 | 15 | 3 | -1 | .
COC(=O)c1ccc2c(=O)n(Cc3ccc(C(=O)NCCCN4CCOCC4)cc3)c(=S)[nH]c2c1 | 0 | 4 | -5 | 29* | 26 | 1 | 5
COc1ccc(NC(=O)N(C)C[C@@H]2Oc3ccc(NC(=O)Cc4ccccc4)cc3C(=O)N([C@H](C)CO)C[C@@H]2C)cc1 | -5 | 1 | 7 | . | 7 | 8 | .
CC(=O)c1c(C)[nH]c(C(=O)OCC(=O)c2ccc3c(c2)NC(=O)CO3)c1C | -6 | -7 | -25 | 30* | 5 | -6 | 4
Cc1noc(C)c1NC(=O)N(C)C[C@@H]1OCCCC[C@@H](C)Oc2ccc(NC(=O)Nc3ccccc3)cc2C(=O)N([C@H](C)CO)C[C@@H]1C | . | 0 | . | . | 14 | -5 | .
COc1cccc(-c2cc(C(=O)Nc3cnn(Cc4ccccc4C)c3)no2)c1 | . | . | . | 43* | 39 | 3 | 1
CC(C)CCC(CCN1CCCC1)c1ccc2c(c1)OCO2 (stereo not drawn) | 3 | 0 | -6 | -4 | 6 | 4 | .
CCc1ccc(-c2cc(C(=O)N/N=C/c3ccccn3)[nH]n2)cc1 | 2 | 1 | -5 | -18 | 1 | . | .

Assay outcomes: PubChem, Broad Institute
